In PubChem BioAssay (EPA / NIEHS):
Several values for one entry are separate records, joined by “and”; a condition that tells them apart may be missing. Equal entries are not always repeated. Inconclusive results are not listed. Activity calls are given as the source filed them. Rule for the calls: active = hit-call score of the fitted dose curve at least 0.9, where 1 is the maximum; inconclusive = response in the unintended direction; inactive = score below 0.9.

target: rat Thyrotropin Releasing Hormone Receptor (TRH), Trhr (gene 25570) (UniProt Q01717); assay: NVS_GPCR_rTRH: NovaScreen (NVS) G Protein-Coupled Receptor Assay for rat Thyrotropin Releasing Hormone Receptor (TRH) (AID 2283329);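 note: hit means lower bound tracer signal versus DMSO baseline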
Sequence (Q01717 whole entry, looked up): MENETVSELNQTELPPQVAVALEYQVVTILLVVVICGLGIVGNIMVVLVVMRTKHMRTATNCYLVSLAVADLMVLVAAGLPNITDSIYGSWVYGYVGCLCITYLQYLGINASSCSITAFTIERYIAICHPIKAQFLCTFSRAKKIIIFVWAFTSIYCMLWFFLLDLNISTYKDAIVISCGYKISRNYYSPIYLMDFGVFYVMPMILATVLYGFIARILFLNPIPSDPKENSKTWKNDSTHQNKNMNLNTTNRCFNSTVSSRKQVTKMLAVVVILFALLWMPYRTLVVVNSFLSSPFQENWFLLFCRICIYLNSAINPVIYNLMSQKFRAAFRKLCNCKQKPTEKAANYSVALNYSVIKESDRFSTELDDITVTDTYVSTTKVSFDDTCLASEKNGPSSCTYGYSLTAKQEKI
Outline: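 Rat forebrain membranes; radioligand displacement at TRH receptor by filter-based scintillation counting, read 4 h after dosing. Duplicate single-point screen at 25 uM, actives rerun in concentration series; loss of signal relative to DMSO.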

Row | Structure (SMILES) | outcome
1 | O=S1(=O)OC(c2cc(Br)c(O)c(Br)c2)(c2cc(Br)c(O)c(Br)c2)c2ccccc21 | inactive
2 | CC(C)N(C(=O)CCl)c1ccccc1 | inactive
3 | CC(O)(CS(=O)(=O)c1ccc(F)cc1)C(=O)Nc1ccc(C#N)c(C(F)(F)F)c1 (stereo not drawn) | inactive
4 | O=C(CBr)c1ccc(O)cc1 | inactive
5 | COc1ccccc1N | inactive
6 | O=C(CCl)Nc1ccccc1 | inactive
7 | N#CCC#N | inactive
8 | CCOCn1c(-c2ccc(Cl)cc2)c(C#N)c(Br)c1C(F)(F)F | inactive
9 | COc1nn(C(=O)NS(=O)(=O)c2ccccc2OC(F)(F)F)c(=O)n1C | inactive
10 | N#CCCC(Br)(C#N)CBr (stereo not drawn) | inactive
11 | O=c1nc(O)n(Cl)c(=O)n1Cl | inactive
12 | O=c1[nH]c(=O)n(Cl)c(=O)n1Cl | inactive
13 | CN(N=O)C(N)=O | inactive
14 | CC(=Cc1ccccc1)[N+](=O)[O-] | inactive
15 | O=[N+]([O-])c1ccc(Cl)c([N+](=O)[O-])c1 | inactive
16 | CCC[CH2][Sn]([Cl])([Cl])[CH2]CCC | inactive
17 | CNC(=O)O/N=C/C(C)(C)S(C)(=O)=O | inactive

target: human Peripheral-type Benzodiazepine Receptor (PBR), TSPO (gene 706) (UniProt P30536); assay: NVS_MP_hPBR: NovaScreen (NVS) Membrane Protein Assay for human Peripheral-type Benzodiazepine Receptor (PBR) (AID 2283331);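 note: hits reduce radioligand binding relative to DMSO baseline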
Sequence (P30536 whole entry, looked up): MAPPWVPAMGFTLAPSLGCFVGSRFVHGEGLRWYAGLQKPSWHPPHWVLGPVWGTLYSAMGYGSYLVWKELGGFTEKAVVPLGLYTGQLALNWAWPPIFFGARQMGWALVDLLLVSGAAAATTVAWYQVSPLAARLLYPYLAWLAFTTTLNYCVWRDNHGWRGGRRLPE
Outline: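 Radioligand displacement on human colonic cell membranes, 1 h incubation; bound radioactivity by filtration and scintillation counting. Primary screen in duplicate at 25 uM single concentration, actives followed up in concentration series; loss of binding versus DMSO.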

Row | Structure (SMILES) | AC50 | outcome
18 | O=S1(=O)OC(c2cc(Br)c(O)c(Br)c2)(c2cc(Br)c(O)c(Br)c2)c2ccccc21 | 5.29 µM (active) | –
19 | Cc1cccc(OP(=O)(Oc2cccc(C)c2)Oc2cccc(C)c2)c1 | 1.79 µM (active) | –
20 | CC(C)N(C(=O)CCl)c1ccccc1 | 7.59 µM (active) and 7.28 µM (active) | –
21 | Clc1cccc(Cl)c1 | – | inactive
22 | COC(=O)Nc1cccc(OC(=O)Nc2cccc(C)c2)c1 | 0.323 µM (active) | –
23 | Cc1ccccc1OP(=O)(Oc1ccccc1)Oc1ccccc1 | 1.28 µM (active) | –
24 | CCOCn1c(-c2ccc(Cl)cc2)c(C#N)c(Br)c1C(F)(F)F | 0.368 µM (active) | –
25 | Cc1ccc(OP(=O)(Oc2ccc(C)cc2C)Oc2ccc(C)cc2C)c(C)c1 | 0.422 µM (active) | –
26 | CCOP(=O)(OCC)OC(=CCl)c1ccc(Cl)cc1Cl | 2.12 µM (active) | –
27 | CCCCOP(=O)(CCCC)OCCCC | 6.98 µM (active) | –
28 | COCC(=O)N(c1c(C)cccc1C)[C@H](C)C(=O)OC | – | inactive
29 | CCOC(=O)CCN(SN(C)C(=O)Oc1cccc2c1OC(C)(C)C2)C(C)C | 5.06 µM (active) | –
30 | CCOP(=S)(OCC)SCS(=O)(=O)C(C)(C)C | 12.9 µM (active) | –
31 | Cc1ccccc1OP(=O)(Oc1ccccc1C)Oc1ccccc1C | 0.8 µM (active) | –
32 | CCOP(=S)(OCC)O/N=C(\C#N)c1ccccc1 | – | inactive
33 | CCOC(=O)C(SP(=S)(OC)OC)c1ccccc1 (stereo not drawn) | 13.4 µM (active) | –
